Screens deposited in PubChem BioAssay by National Center for Advancing Translational Sciences (NCATS).
Compounds with a hit are over-represented: about 3% of the library has one in this group of screens.
GCN5L2 inh: GCN5L2 (KAT2A) acetyltransferase inhibition; GCN5L2 HAT assay, ThioGlo1 CoA-SH fluorescence; 0.21% of 390,000 active; Potency, µM (doses to about 58.9 µM), inactives show top-dose activity change, negative = inhibition, usual class: inhibitors; Q92830; note: potency is the fitted concentration of half-maximal effect; % is set by controls: 0 for no effect and ±100 for the full control effect
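Fluorescence readout, Ex340nm/Em540nm: ThioGlo1 (50uM final) reacts with free CoA thiol released as 20nM GCN5L2 acetylates H3(1-25) peptide (75uM) using acetyl-CoA (70uM). Compound and enzyme sat 15 min beforehand; 20 min room-temperature reaction.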
PLK1 PBD inh: blocks phosphopeptide binding to human PLK1 polo-box domain; Potency, µM, for inactives: max response, negative = inhibition, usual class: inhibitors; P53350; 2.8% of 360,000 active; Plk1 PBD binding of FITC phosphopeptide, fluorescence polarization; AID 720504; note: potency is the fitted concentration of half-maximal effect; series mostly up to about 57 µM; % is set by controls: 0 for no effect and ±100 for the full control effect; nearly all actives have a fitted effect of over 65% in size
USP1-UAF1 inh: blocks the human USP1/UAF1 deubiquitinase complex | recombinant USP1/UAF1, Ub-Rhodamine cleavage fluorescence | Potency, µM (top dose mostly 57.1 µM), without a hit: top-dose activity change, negative = inhibition, usual class: inhibitors | 0.23% of 390,000 active; note: potency is the fitted concentration of half-maximal effect; % is set by controls: 0 for no effect and ±100 for the full control effect; nearly all actives have a fitted effect of over 60% in size
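High-throughput fluorogenic screen: 1nM USP1/UAF1 complex, Ub-Rho substrate 150nM final, 50mM HEPES pH 7.8 with 0.5mM EDTA, 0.1 mg/ml BSA, 1mM TCEP and 0.01% Tween-20.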
VDR inh: blocks the human vitamin D receptor; Potency, µM, inactives show max response, negative = inhibition, actives largely listed as inhibitors; 0.93% of 400,000 active; P11473; VDR-SRC2-3 peptide fluorescence polarization, 2 h; note: potency is the fitted concentration of half-maximal effect; % is set by controls: 0 for no effect and ±100 for the full control effect
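The screen uses fluorescence polarization to detect compounds that interfere with recruitment of the SRC2-3 coactivator peptide to VDR; plates are read after 2 h at room temperature.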
TSG101-PTAP inh: blocks PTAP/TSG101 interaction to inhibit HIV-1 budding. AID 493005. Potency, µM (doses to about 115 µM), for inactives: at the highest dose activity change, negative = inhibition, usual class: inhibitors. Fluorescence polarization, FITC-PTAP peptide / Tsg101 binding. 340,000 tested, under 10 active. Q99816; active = well fitted inhibition curve with a large enough effect in the main read-out, with a control signal flat, not every such curve was filed as active; inconclusive = small, poorly fitted or top-dose-only effect, or effect the other way, or a change in a side signal; inactive = no such curve, though single readings can be large or run the other way; note: potency is the fitted concentration of half-maximal effect; % of control where 0% means no effect
Target sequence (Q99816 whole entry, looked up): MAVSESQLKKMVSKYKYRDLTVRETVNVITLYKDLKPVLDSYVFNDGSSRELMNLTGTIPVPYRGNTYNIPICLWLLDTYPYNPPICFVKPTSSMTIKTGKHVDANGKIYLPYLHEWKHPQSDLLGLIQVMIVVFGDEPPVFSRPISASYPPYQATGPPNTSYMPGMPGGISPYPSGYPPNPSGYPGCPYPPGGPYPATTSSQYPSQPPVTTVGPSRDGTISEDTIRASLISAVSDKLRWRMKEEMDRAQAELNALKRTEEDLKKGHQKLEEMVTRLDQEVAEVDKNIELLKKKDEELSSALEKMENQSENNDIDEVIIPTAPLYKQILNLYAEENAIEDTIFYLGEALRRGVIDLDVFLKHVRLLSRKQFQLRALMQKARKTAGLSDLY
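Compounds were pin-transferred onto Tsg101 binding domain (10 uM final) in HEPES pH 7.5 buffer, then FITC-PTAP peptide was added at 50 nM final. After 20 min at RT, polarization reported peptide displacement across a qHTS concentration series.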
USP1-UAF1 confirm: USP1-UAF1 deubiquitinase inhibition validated; shares compounds with VDR inh; Ub-Rhodamine cleavage, fluorescence kinetic read; Potency, µM (highest dose often 56.8 µM), for the others: at the highest dose activity change, negative = inhibition, usual class: inhibitors; 50% of 50 active; AID 540327
VDR confirm: inhibits human vitamin D receptor, primary hit validation. 89% of 840 active. Potency, µM, usual class: inhibitors. AID 602199. shares compounds with VDR inh. VDR-coactivator inhibition assay, qHTS confirmation; note: potency is the fitted concentration of half-maximal effect
VDR FP fluor: blocks human VDR-coactivator binding in fluorescein assay | shares compounds with VDR inh | VDR-coactivator binding, fluorescein fluorescence polarization | Potency, µM (top dose mostly 57.1 µM), for inactives: top-dose activity change, negative = inhibition, hits mostly inhibitors | 48% of 840 active | AID 602200; note: potency is the fitted concentration of half-maximal effect
VDR bla: inhibits human VDR in beta-lactamase reporter cells | shares compounds with VDR inh | VDR beta-lactamase reporter cells, FRET ratio; cells co-treated with VDR agonist LG190178 | Potency, µM (series often up to 46.1 µM), without a hit: top-dose activity change, negative = inhibition, hits mostly inhibitors | 23% of 840 active; note: potency is the fitted concentration of half-maximal effect; % is set by controls: 0 for no effect and ±100 for the full control effect
VDR cytotox: counter-screen for vitamin D receptor inhibitors: cytotoxicity; 18% of 840 active; cytotoxicity counter-screen, cell viability, qHTS; Potency, µM (doses to about 48.3 µM), for inactives: top-dose activity change, negative = cytotoxicity, hits mostly cytotoxic; shares compounds with VDR inh;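 note: potency is the fitted concentration of half-maximal effect; plate controls were DMSO for no effect and high-concentration cycloheximide for full effect; nearly all actives have a fitted effect of over 75% in size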
An asterisk follows results filed as active; i = inactive; ? = inconclusive; · = no result given; [ ] = remark or other dose. Unless noted, calls come from the whole dose curve; as a rule, active = well fitted curve in the direction sought with a large enough effect; inconclusive = small, poorly fitted or top-dose-only effect, or another doubt; inactive = no such curve, though single readings can be large; an effect the other way counts as inactive or inconclusive.

SMILES	GCN5L2 inh	PLK1 PBD inh	USP1-UAF1 inh	VDR inh	TSG101-PTAP inh	VDR confirm	VDR FP fluor	VDR bla	VDR cytotox	others
Nc1cccc2c1C(=O)N(C(=O)/C=C/c1cccc(Br)c1)C2=O	-18%	?	?	40µM*	-4%	9.5*	4.5µM*	-20%	15%
O=C1C(Cl)=C(NC(=O)c2ccccc2)C(=O)C(Cl)=C1NC(=O)c1ccccc1	?	1.3µM*	-20%	35µM*	2%	4.2*	?	3.7µM*	12µM*
O=C(c1ccccc1O)N1CCOCC1	6%	0%	-8%	13%	1%	·	·	·	·
O=C(CN1C(=O)C2CC=CCC2C1=O)Nc1ccc(Br)cc1 (stereo unspecified)	-9%	-5%	-19%	0%	-2%	·	·	·	·
CCOC(=O)CSc1nc(C)cc(C)n1	-2%[0.501 µM]	-7%	-15%	-6%	-3%	·	·	·	·
O=C(CCS(=O)(=O)c1nc(-c2ccc3c(c2)OCO3)cc(C(F)(F)F)n1)Nc1ccc(F)cc1F	-9%	·	?	40µM*	·	11*	14µM*	?	2%
CCS(=O)(=O)c1ncc(Cl)c(C(=O)Nc2ccc(S(=O)(=O)N3CCCC(C)C3)cc2)n1 (stereo unspecified)	-6%	?	-16%	?	-1%	5*	2.8µM*	10µM*	9.5µM*
Cc1ccc(C(=O)/C=C/c2ccc3ncccc3c2)cc1	?	-8%	?	22µM*	-12%	12*	?	?	?
CC1(C)CC(O)(CNCc2ccc3c(c2)OCO3)CCO1 (stereo unspecified)	-3%	-5%	-3%	-8%	-7%	·	·	·	·
Cc1noc2ncnc(Sc3ccc(Cl)cc3)c12	·	?	-24%	-25%	-5%	·	·	·	·
c1ccc(OCc2nn3c(Cn4nnc5ccccc54)nnc3s2)cc1	-15%	12µM*	-3%	?	-7%	22*	8.9µM*	2%	-14%
CCC(C(=O)NC1CCCCC1)n1nc(C)c2sc3ccccc3c2c1=O (stereo unspecified)	-2%	·	?	-1%	·	·	·	·	·
COc1ccc(CCN2C(=O)CC(NNC(=O)c3ccccc3Br)C2=O)cc1OC (stereo unspecified)	3%	0%	-16%	-1%	1%	·	·	·	·
O=C(/C=C/c1ccc(F)cc1)c1ccccc1Br	-7%	-17%	-21%	32µM*	-2%	12*	?	?	?
O=C(Cc1ccc(F)cc1)NCc1nc2cccnc2n1Cc1ccc(F)cc1	0%	·	0%	8%	·	·	·	·	·
COc1ccc(C(C2C(=O)CC(C)(C)CC2=O)C2C(=O)CC(C)(C)CC2=O)cc1COCC(F)(F)F	-1%	6.7µM*	-15%	20µM*	-1%	6*	?	26%	11%
COc1cccc(/C=C2\C(=O)N(c3cccc(C)c3)C(=O)c3ccccc32)c1	-3%	2.7µM*	?	?	-10%	7.9*	3.2µM*	-12%	7%
O=C(CCS(=O)(=O)c1nc(-c2cccs2)cc(C(F)(F)F)n1)Nc1ccc(Br)cc1	-12%	·	9%	14µM*	·	3.5*	4µM*	?	?
CCC(C)[C@@H](NC(=O)OC(C)(C)C)c1nnc(S(=O)(=O)Cc2cccc(C)c2)o1 (stereo partly specified)	-3%	8.4µM*	-16%	25µM*	2%	4.7*	?	?	?
CN1C(=O)C2(NC(=O)c3ccccc3N2C)c2ccccc21 (stereo unspecified)	0%	3%	-18%	1%	-3%	·	·	·	·
O=C(CCN1CCN(c2ccccc2F)CC1)c1ccc(Br)cc1	-10%	8.4µM*	-13%	18µM*	0%	17*	?	?	?
CCCOc1ccc(CNC(=O)CCCN2C(=O)CSc3c2c(C)nn3-c2ccccc2)cc1	7%	·	?	-8%	·	·	·	·	·
Cc1[nH]n(C(N)=S)c(=O)c1N=Nc1ccc2ccccc2c1	1%	-1%	-12%	?	-4%	·	·	·	·
O=C(NC1CCCC1)c1nc(-c2c(F)cccc2F)oc1-c1ccccc1	·	0%	·	·	·	·	·	·	·
CCCOc1ccc(/C=C2/C(=O)ON=C2C)cc1Cl	-22%	1.1µM*	-27%	18µM*	-3%	7.5*	?	-12%	-37%
SMILES	GCN5L2 inh	PLK1 PBD inh	USP1-UAF1 inh	VDR inh	TSG101-PTAP inh	VDR confirm	VDR FP fluor	VDR bla	VDR cytotox	others
Cc1ccccc1CS(=O)(=O)c1nnc([C@H](Cc2ccccc2)NC(=O)OC(C)(C)C)o1	?	7.5µM*	-11%	20µM*	-4%	6*	3.5µM*	?	?
CCc1nnc(NC(=O)c2nc(S(=O)(=O)Cc3ccccc3)ncc2Cl)s1	3%	-16%	-13%	22µM*	-1%	7.5*	8.9µM*	13µM*	18µM*
Cc1cccc(CS(=O)(=O)c2ncc(Cl)c(C(=O)Nc3nnc(C(C)C)s3)n2)c1	0%	?	-20%	8.9µM*	3%	6*	3.5µM*	8.2µM*	13µM*
O=[N+]([O-])c1c(Nc2ccccn2)cc(Cl)c2nonc12	?	-97%	i	?	-4%	3.4*	?	3.7µM*	5.8µM*
O=C(Oc1ccccc1/C=C\C(=O)c1cc2ccccc2o1)c1cccc(F)c1	-3%	-13%	-17%	28µM*	-2%	11*	?	?	?
S=C1NC2=C(CCCC2=C2SCCCS2)C(c2ccccc2)N1 (stereo unspecified)	-2%	-25%	-15%	-3%	0%	·	·	·	·
NCC1O[C@@H](O[C@@H]2C(O)[C@H](O[C@H]3OC(CO)C(O)C(N)C3O)[C@@H](N)C[C@H]2N)C(N)C(O)C1O (stereo partly specified)	10%	·	·	0%	·	·	·	·	·
